Results taken from PubChem BioAssay (EPA / NIEHS).
Inconclusive results are not listed. Activity calls are given as the source filed them. How the source made its calls: active means hit-call score of the fitted dose curve at least 0.9, where 1 is the maximum; inconclusive means response in the unintended direction; inactive means score below 0.9.

read-out: ABC Transporter (ABCB11), ABCB11 (gene 8647); test: CLD_ABCB11_48hr: CellzDirect (CLD) Gene Expression Assay for ABC Transporter (ABCB11) at 48 hours (AID 2283697)
Description: CLD_48hr is a cell-based, multiplexed-readout assay that uses hepatocyte, a human liver primary cell, with measurements taken at 48 hours after chemical dosing in a 96-well plate.CLD_ABCB11_48hr is one of 16 assay component(s) measured or calculated from the CLD_48hr assay. It is designed to make measurements of mRNA induction, a form of inducible reporter, as detected with chemiluminescence signals by Quantitative Nuclease Protection Assay (qNPA) technology.Data from the assay component CLD_ABCB11_48hr was analyzed at the endpoint, CLD_ABCB11_48hr, in the positive analysis fitting direction relative to DMSO as the negative control and baseline of activity. Using a type of inducible reporter, gain-of-signal activity can be used to understand changes in the reporter gene as they relate to the gene ABCB11. Furthermore, this assay endpoint can be referred to as a primary readout. To generalize the intended target to other relatable targets, this assay endpoint is annotated to the transporter intended target family, where subfamily is ABC transporter.
Human hepatocyte cultures were treated daily for two consecutive days with fresh dosing solutions containing appropriate concentrations of the 320 ToxCast chemicals (chemical identities were blinded to CellzDirect and other ToxCast collaborators), vehicle control (0.2% DMSO), and positive control inducers as summarized in Table 1. Due to the large number of treatment groups and chemicals examined, the ToxCast chemicals were divided into two groups (spanning two independent cultures of hepatocytes from separate donor preparations (Hu778: ToxCast plates 1 and 2; Hu776: ToxCast plates 3 and 4). Each preparation of human hepatocyte cultures was treated with respective vehicle control, medium only control, set of six positive controls/reference chemicals for the five hepatic receptor pathways, and a subset of eight of the ToxCast chemicals (indoxacarb, pyrithiobac-sodium, norflurazon, cyhalofop-butyl, methomyl, thiram, acetochlor, and propiconazole). These replicate data, coupled with internal replicates designed within the blinded ToxCast chemical library, provided additional data to evaluate interindividual differences between hepatocyte preparations and their potential impact on chemical profiles.Cell morphology and integrity were evaluated using phase-contrast microscopy as an indicator of hepatocyte cell health (Tyson & Green, 1987). Cultures for each treatment group (i.e., media, vehicle [0.2% DMSO], positive control inducers [multiple concentrations], and the ToxCast chemicals [multiple concentrations]) were observed and cell morphology was assessed relative to vehicle control cultures at each harvest time point (0, 6, 24, or 48 h). […] Images were evaluated at the conclusion of the study to assess changes in cell integrity and account for the effects of chemical exposure on uncharacteristic changes in concentration-dependent gene expression profiles. The results from these determinations of apparent cytotoxicity were annotated (yes/no) alongside the corresponding qNPA data for reference.At the conclusion of each treatment period, hepatocyte cultures (96-well) were washed with 1 volume of HBSS, lysed by addition of 25 ul ArrayPlate lysis buffer (HTG, Tucson, AZ), and 70 ul/well of Denaturation Oil, denatured by incubation at 95C for 10 min, and frozen at approximately -70C until analysis by nuclease protection assay (qNPA) (Roberts et al., 2007). For qNPA analysis, cell lysates were thawed at 50C for approximately 30 min, qNPA probes were added, and samples were incubated at 95C for 10 min to begin the detection process by denaturing the target RNA, dissociating the duplexes and secondary structure hybridization. At the conclusion of the hybridization period, S1 nuclease reagent was added to each sample to digest all nonprotected nucleotides at 50C for 60-90 min. […]

SMILES | outcome | AC50
COC(=O)c1c(Cl)nn(C)c1S(=O)(=O)NC(=O)Nc1nc(OC)cc(OC)n1 | inactive | 
CC1(C)C(C=C(Cl)Cl)C1C(=O)OCc1cccc(Oc2ccccc2)c1 (stereo unspecified) | inactive | 
CCNc1nc(N)nc(Cl)n1 | inactive | 
OB(O)O | inactive | 
CCC(C)OC(=O)N1CCCCC1CCO (stereo unspecified) | inactive | 
CCCCC(CC)COC(=O)c1ccccc1C(=O)O (stereo unspecified) | inactive | 
COCCO | inactive | 
CCOC(=O)[C@H](C)Oc1ccc(Oc2nc3ccc(Cl)cc3o2)cc1 | inactive | 
CCCOC(=O)c1ccc(C(=O)OCCC)nc1 | inactive | 
CCCCCOC(=O)COc1cc(N2C(=O)C3=C(CCCC3)C2=O)c(F)cc1Cl | inactive | 
CCOC(=O)C(C)Oc1ccc(Oc2cnc3cc(Cl)ccc3n2)cc1 (stereo unspecified) | inactive | 
C#CCOC(=O)[C@@H](C)Oc1ccc(Oc2ncc(Cl)cc2F)cc1 | inactive | 
O=C(Nc1ccc([N+](=O)[O-])cc1Cl)c1cc(Cl)ccc1O | inactive | 
N#CSCSc1nc2ccccc2s1 |  | 34.1 µM (active)
CCCN(CCC)C(=O)SCC | inactive | 
c1ccc(Nc2ccccc2)cc1 | inactive | 
